# Measurements taken from PubChem BioAssay (NCATS).
# Inconclusive results are not listed. Entries that show only a call come without a potency. Calls of active or inactive are those of the source. Unless noted, the call rests on the fitted dose curve; in most records, active means well fitted curve in the direction sought with a large enough effect; inconclusive means small, poorly fitted or top-dose-only effect, or another doubt; inactive means no such curve, though single readings can be large; an effect the other way counts as inactive or inconclusive.
# Tests used:
# [1] = target: Rap guanine nucleotide exchange factor 3 (Homo sapiens) (UniProt O95398); assay: Confirmatory qHTS for agonist of cAMP-regulated guanine nucleotide exchange factor 3 (EPAC1) (AID 1645881);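 further: EPAC1 catalysed release of BODIPY-GDP from Rap1B seen as fluorescence loss; nearly all actives have a fitted effect of over 75% in size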
# Rap guanine nucleotide exchange factor 3 (Homo sapiens), sequence (O95398 whole entry, looked up): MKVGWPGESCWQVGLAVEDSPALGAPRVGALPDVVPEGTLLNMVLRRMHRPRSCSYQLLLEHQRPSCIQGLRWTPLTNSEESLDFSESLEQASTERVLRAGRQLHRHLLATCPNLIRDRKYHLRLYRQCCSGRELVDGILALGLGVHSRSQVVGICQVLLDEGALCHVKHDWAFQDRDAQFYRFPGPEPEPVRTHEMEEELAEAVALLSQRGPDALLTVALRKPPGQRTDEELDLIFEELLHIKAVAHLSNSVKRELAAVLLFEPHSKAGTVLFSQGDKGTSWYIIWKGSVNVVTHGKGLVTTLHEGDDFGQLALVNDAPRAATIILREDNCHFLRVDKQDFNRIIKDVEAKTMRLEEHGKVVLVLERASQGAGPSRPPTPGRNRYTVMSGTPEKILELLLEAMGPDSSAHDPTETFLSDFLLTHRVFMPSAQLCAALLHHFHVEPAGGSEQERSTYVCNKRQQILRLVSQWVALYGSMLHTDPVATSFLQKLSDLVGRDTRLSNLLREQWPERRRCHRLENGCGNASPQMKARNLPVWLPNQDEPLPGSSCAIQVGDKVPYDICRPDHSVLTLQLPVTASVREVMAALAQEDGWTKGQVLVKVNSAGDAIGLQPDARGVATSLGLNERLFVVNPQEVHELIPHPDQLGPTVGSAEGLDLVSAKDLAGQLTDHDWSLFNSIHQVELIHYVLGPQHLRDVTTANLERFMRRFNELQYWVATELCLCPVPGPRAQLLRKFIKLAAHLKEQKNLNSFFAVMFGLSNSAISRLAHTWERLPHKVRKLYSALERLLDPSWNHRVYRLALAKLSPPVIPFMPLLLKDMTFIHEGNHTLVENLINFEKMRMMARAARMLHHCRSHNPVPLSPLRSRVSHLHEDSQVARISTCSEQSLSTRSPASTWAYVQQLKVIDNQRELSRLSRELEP
# [2] = target: Rap guanine nucleotide exchange factor 4 (Homo sapiens) (UniProt Q8WZA2); assay: Confirmatory qHTS for agonist of cAMP-regulated guanine nucleotide exchange factor 4 (EPAC2) (AID 1645884);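 further: nucleotide exchange releases bodipy-GDP from Rap1 and this lowers its fluorescence; nearly all actives have a fitted effect of over 65% in size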
# Rap guanine nucleotide exchange factor 4 (Homo sapiens), sequence (Q8WZA2 whole entry, looked up): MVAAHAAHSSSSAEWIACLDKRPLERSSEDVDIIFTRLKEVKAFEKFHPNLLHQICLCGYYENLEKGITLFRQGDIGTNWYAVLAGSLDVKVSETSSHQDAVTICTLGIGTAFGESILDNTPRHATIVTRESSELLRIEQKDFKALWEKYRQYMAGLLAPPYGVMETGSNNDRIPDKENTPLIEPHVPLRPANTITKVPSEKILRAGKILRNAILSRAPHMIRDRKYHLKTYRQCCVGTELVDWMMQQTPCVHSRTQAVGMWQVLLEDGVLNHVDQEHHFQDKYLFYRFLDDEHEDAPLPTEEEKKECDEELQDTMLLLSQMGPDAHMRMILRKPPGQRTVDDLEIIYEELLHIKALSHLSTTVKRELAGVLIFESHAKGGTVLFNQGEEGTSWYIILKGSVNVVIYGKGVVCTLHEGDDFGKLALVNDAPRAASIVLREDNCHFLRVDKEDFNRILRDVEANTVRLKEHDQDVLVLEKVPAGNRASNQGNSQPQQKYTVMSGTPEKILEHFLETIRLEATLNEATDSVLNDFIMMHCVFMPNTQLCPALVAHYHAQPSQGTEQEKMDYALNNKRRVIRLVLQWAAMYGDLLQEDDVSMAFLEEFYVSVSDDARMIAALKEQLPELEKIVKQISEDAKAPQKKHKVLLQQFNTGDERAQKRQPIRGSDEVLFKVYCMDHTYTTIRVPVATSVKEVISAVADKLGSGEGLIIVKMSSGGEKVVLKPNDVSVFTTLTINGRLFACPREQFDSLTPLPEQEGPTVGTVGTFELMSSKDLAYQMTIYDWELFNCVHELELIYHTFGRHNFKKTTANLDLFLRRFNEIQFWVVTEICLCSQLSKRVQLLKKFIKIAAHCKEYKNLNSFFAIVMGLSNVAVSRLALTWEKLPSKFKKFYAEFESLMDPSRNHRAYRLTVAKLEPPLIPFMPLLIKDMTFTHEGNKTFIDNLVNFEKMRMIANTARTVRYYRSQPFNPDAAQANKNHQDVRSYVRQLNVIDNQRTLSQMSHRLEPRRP
# [3] = target: Rap guanine nucleotide exchange factor 4 (Homo sapiens) (UniProt Q8WZA2); assay: Confirmatory qHTS for antagonist of cAMP-regulated guanine nucleotide exchange factor 4 (EPAC2) (AID 1645885); further: nearly all actives have a fitted effect of over 25% in size
# [4] = target: Rap guanine nucleotide exchange factor 3 (Homo sapiens) (UniProt O95398); assay: Counterscreen qHTS for antagonist of cAMP-regulated guanine nucleotide exchange factor 3 (EPAC1) (AID 1645888);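 further: fluorescence loss as bound BODIPY-GDP is released from Rap1B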
# Procedure, shortened: (§1)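 Rap1B–BODIPY-GDP (250 nM) with 50 uM GDP; compounds pin-transferred to 9.74 nM–152 uM final (activator) or from 7.32 nM upwards (inhibitor). Fluorescence Ex/Em 480/540 nm read at 5 and 30 min, then after adding cAMP or buffer, at room temperature.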
# [5] = target: Rap guanine nucleotide exchange factor 3 (Homo sapiens) (UniProt O95398); assay: Counterscreen qHTS for agonist of cAMP-regulated guanine nucleotide exchange factor 3 (EPAC1) (AID 1645889); further: nearly all actives have a fitted effect of over 40% in size
# Procedure, shortened: as §1
# [6] = target: Catechol O-methyltransferase (Homo sapiens) (UniProt P21964); assay: Confirmatory Screen for Target Class Profiling of Small Molecule Inhibitors of Methyltransferases (AID 1745852; calls by dose curve); details: MTase-Glo luminescence, SAH detection, recombinant enzyme; measured here: COMT max response; stronger effect = lower value
# Catechol O-methyltransferase (Homo sapiens), sequence (P21964 whole entry, looked up): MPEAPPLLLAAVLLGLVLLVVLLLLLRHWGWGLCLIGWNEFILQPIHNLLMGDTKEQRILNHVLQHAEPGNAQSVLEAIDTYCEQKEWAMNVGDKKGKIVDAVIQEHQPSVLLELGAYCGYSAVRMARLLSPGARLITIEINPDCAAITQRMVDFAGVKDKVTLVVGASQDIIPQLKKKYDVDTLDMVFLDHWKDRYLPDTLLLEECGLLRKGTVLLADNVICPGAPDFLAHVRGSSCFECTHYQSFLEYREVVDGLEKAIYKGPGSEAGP
# [7] = target: Guanidinoacetate N-methyltransferase (Homo sapiens) (UniProt Q14353); assay: as above; details: MTase-Glo luminescence, SAH detection, recombinant enzyme; activity change, negative = inhibition: at 85.7 µM (top of the series) unless noted
# [8] = target: Nicotinamide N-methyltransferase (Homo sapiens) (UniProt P40261); assay: as above; details: MTase-Glo luminescence, SAH detection, recombinant enzyme; measured here: NNMT max response; stronger effect = lower value
# Nicotinamide N-methyltransferase (Homo sapiens), sequence (P40261 whole entry, looked up): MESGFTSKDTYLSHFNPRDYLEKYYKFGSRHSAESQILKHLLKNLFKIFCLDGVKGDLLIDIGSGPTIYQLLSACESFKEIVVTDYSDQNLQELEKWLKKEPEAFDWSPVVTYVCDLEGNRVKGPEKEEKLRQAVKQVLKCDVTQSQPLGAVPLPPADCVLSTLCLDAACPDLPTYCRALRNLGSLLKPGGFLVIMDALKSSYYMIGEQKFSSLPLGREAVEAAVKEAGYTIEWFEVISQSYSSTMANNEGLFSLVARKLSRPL
# [9] = target: Phenylethanolamine N-methyltransferase (Homo sapiens) (UniProt P11086); assay: as above; details: MTase-Glo luminescence, SAH detection, recombinant enzyme; measured here: PNMT max response; stronger effect = lower value
# Phenylethanolamine N-methyltransferase (Homo sapiens), sequence (P11086 whole entry, looked up): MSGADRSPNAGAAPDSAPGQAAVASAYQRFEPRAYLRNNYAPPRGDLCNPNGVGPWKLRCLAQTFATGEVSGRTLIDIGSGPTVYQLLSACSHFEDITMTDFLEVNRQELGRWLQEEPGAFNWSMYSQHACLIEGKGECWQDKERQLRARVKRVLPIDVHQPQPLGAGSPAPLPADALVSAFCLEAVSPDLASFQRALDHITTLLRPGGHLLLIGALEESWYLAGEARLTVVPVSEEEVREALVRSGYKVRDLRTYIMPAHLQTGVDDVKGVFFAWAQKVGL
# [10] = NCATS anti-infectives library activity on HEK293 viability as a counter-qHTS vs the C. elegans viability qHTS (AID 1745854)
# Procedure, shortened: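 CellTiter-Glo luminescence, read on a CCD imager, scored viability of HEK293 cells after 24 hr compound exposure at 37C. Library tested in several concentrations, 1:5 steps, up to 41.7 uM; digitonin served as control.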
smiles,measurement,setting,value
O=C1NC(=O)N(CCc2ccc(F)cc2)C(=O)/C1=C/c1ccco1,Potency,[1],inactive
same,activation,[2],"1.5% [at 17.1 µM, percent relative to cAMP agonist control] (inactive)"
same,"activity change, negative = inhibition",[3],-8.03% [at 12.7 µM] (inactive)
same,"activity change, negative = inhibition",[4],-2.28% [at 30.8 µM] (inactive)
same,activation,[5],10.6% [at 30.8 µM] (inactive)
Cc1cccc(OCCn2cccc2/C=C2/C(=O)NC(=O)N(Cc3ccco3)C2=O)c1,Potency,[1],inactive
same,Potency,[2],inactive
same,Potency,[3],inactive
same,outcome,[4],inactive
Nc1c2c(nc3sc4c(c13)CCCC4)CCCC2,Potency,[1],inactive
same,activation,[2],"3.84% [at 17.1 µM, percent relative to cAMP agonist control] (inactive)"
same,"activity change, negative = inhibition",[3],-3.15% [at 12.7 µM] (inactive)
same,"activity change, negative = inhibition",[4],4.03% [at 30.8 µM] (inactive)
same,activation,[5],3.23% [at 30.8 µM] (inactive)
Cn1ncnc2c(=O)n(C)c(=O)nc1-2,Potency,[1],inactive
same,Potency,[2],inactive
same,Potency,[3],inactive
same,Potency,[5],inactive
COc1cccc(C(c2nnnn2Cc2ccccc2)N2CCC(n3c(=O)[nH]c4ccccc43)CC2)c1OC (stereo not given),Potency,[1],inactive
same,Potency,[2],inactive
same,outcome,[4],inactive
COc1ccc(-n2c(/C=C/c3ccc(O)c(O)c3)nc3ccccc3c2=O)cc1,Potency,[1],inactive
same,Potency,[2],inactive
same,Potency,[3],inactive
same,outcome,[4],inactive
Cn1cccc1/C=C1/C(=O)NC(=O)N(Cc2ccc(F)cc2)C1=O,Potency,[1],inactive
same,Potency,[2],inactive
same,Potency,[3],inactive
same,outcome,[4],inactive
Cc1ccccc1-c1nc(CN2C(=O)CN=C(c3ccccc3)c3ccccc32)c(C)o1,Potency,[1],inactive
same,Potency,[2],inactive
same,outcome,[4],inactive
CCOC(=O)[C@]12Cc3ccccc3[C@H]1N(C(C)C)C(=O)c1cc(OC)ccc12,Potency,[1],inactive
same,activation,[2],"1.3% [at 17.1 µM, percent relative to cAMP agonist control] (inactive)"
same,"activity change, negative = inhibition",[3],-28.9% [at 12.7 µM] (inactive)
same,"activity change, negative = inhibition",[4],-13.8% [at 30.8 µM] (inactive)
Cc1cccc(CN2C(=O)CN=C(c3ccccc3)c3cc(Cl)ccc32)c1,Potency,[2],inactive
same,outcome,[3],inactive [at 12.7 µM]
same,outcome,[4],inactive
c1ccc(C(c2ccccc2)c2cccnc2)cc1,Potency,[1],inactive
same,outcome,[4],inactive
same,Potency,[5],inactive
FC(F)(F)c1cccc(C2NCc3ccccc3-n3cccc32)c1 (stereo not given),activation,[2],"12.8% [at 17.1 µM, percent relative to cAMP agonist control] (inactive)"
same,"activity change, negative = inhibition",[3],2.28% [at 12.7 µM] (inactive)
C=C[C@H]1CN2CC[C@H]1C[C@@H]2CNC(=O)Nc1ccc(Br)cc1,activity,[6],4.06%
same,"activity change, negative = inhibition",[7],-0.845%
same,activity,[8],-5.4%
same,activity,[9],4.01%
CN(CCc1ccccn1)C[C@H]1CN2CC[C@H]1C[C@@H]2CNC(=O)Nc1ccsc1,activity,[6],-2.73%
same,"activity change, negative = inhibition",[7],6.86%
same,activity,[8],0.703%
same,activity,[9],-0.547%
O=c1ccc2ccc3occc3c2o1,Potency,[10],inactive
COc1ccc(-c2cc3c(cn2)CN(C)CCN3)cn1,activity,[6],1.58%
same,"activity change, negative = inhibition",[7],-1.54% [at 114 µM]
same,activity,[8],-5.95%
same,activity,[9],-1.09%
O=C(c1cc(-c2ccc(Cl)cc2)n(-c2ccc(Cl)cc2Cl)n1)N1CCOCC1,Potency,[1],inactive
same,Potency,[3],inactive
same,outcome,[4],inactive
same,Potency,[5],inactive
[Cl][Pt].[NH2-].[NH2-].c1ccncc1,activity,[6],-4.9%
same,"activity change, negative = inhibition",[7],3.42% [at 57.3 µM]
same,activity,[8],-8.73%
same,activity,[9],0.0118%
